Measurements as given in PubChem BioAssay (NCATS).
Values joined by “and” are separate entries in the source; they are usually repeats but may differ in a detail not shown here. Equal entries are not always repeated. Records with an inconclusive call do not appear. Active and inactive are the calls of the source. Unless noted, calls come from the whole dose curve; as a rule, active = well fitted curve in the direction sought with a large enough effect; inconclusive = small, poorly fitted or top-dose-only effect, or another doubt; inactive = no such curve, though single readings can be large; an effect the other way counts as inactive or inconclusive.

Columns and labels:
[1] = P-glycoprotein substrates identified in KB-8-5-11 adenocarcinoma cell line, qHTS therapeutic library screen (AID 1346987); note: nearly all actives have a fitted effect of over 65% in size; note: potency is the fitted concentration of half-maximal effect
Summary of the method: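 P-gp-mediated resistance screen: KB-8-5-11 cells treated 72 h with compounds in dose-response. CellTiter-Glo viability.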

[2] = NS1 protein of Zika virus - qHTS assay to identify small molecule inhibitors in human HEK 293 cells (AID 1347053); note: series mostly up to about 46 µM; nearly all actives have a fitted effect of over 55% in size
Summary of the method: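 HEK 293; 20 h pre-culture, 37 C/5% CO2; cpd 1 h pre-infection; ZIKV MR766, MOI = 0.5, 24 h, 37 C; TR-FRET NS1 readout (two anti-NS1 Abs); norm. to no-virus vs infected.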

[3] = qHTS of pediatric cancer cell lines to identify multiple opportunities for drug repurposing: Primary screen for TC32 cells (AID 1347089); note: nearly all actives have a fitted effect of over 60% in size; note: potency is the fitted concentration of half-maximal effect
Summary of the method: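 TC32 cells, 500-1,000/well in growth medium, compound-treated 48 h at 37 °C; viability from CellTiter-Glo luminescence. Primary screen: MIPE 11-point (0.78 nM–46 µM final), NPC 8-point (0.59 nM–46 µM final); confirmatory at 11-point dilutions.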

[4] = qHTS of pediatric cancer cell lines to identify multiple opportunities for drug repurposing: Primary screen for SJ-GBM2 cells (AID 1347091); note: potency is the fitted concentration of half-maximal effect
Summary of the method: (§1)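 Viability measured as metabolically active cells via CellTiter-Glo luminescence following 48 hours of compound exposure, 11-point dilutions in confirmatory testing. 500-1,000 cells/well plated 5 hours before dosing; controls were DMSO and 2.3 µM bortezomib.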

[5] = qHTS of pediatric cancer cell lines to identify multiple opportunities for drug repurposing: Primary screen for A673 cells (AID 1347092); note: nearly all actives have a fitted effect of over 45% in size; note: potency is the fitted concentration of half-maximal effect
Summary of the method: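 A673 cells (500-1,000 cells/well) were treated 48 hours at 37 degrees C with compounds at 11-point (0.78 nM to 46 µM) or 8-point (0.59 nM to 46 µM) dilutions. Viability read by CellTiter-Glo luminescence; concentration-response curves fitted.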

[6] = qHTS of pediatric cancer cell lines to identify multiple opportunities for drug repurposing: Primary screen for BT-37 cells (AID 1347094); note: potency is the fitted concentration of half-maximal effect
Summary of the method: (§2)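 ATP-based luminescence (CellTiter-Glo) quantifies viability after a 48-hour exposure. Compounds are dosed across 8 or 11 final concentrations; DMSO and 2.3 µM bortezomib serve as controls.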

[7] = qHTS of pediatric cancer cell lines to identify multiple opportunities for drug repurposing: Primary screen for NB-EBc1 cells (AID 1347095); note: potency is the fitted concentration of half-maximal effect
Summary of the method: as §2

[8] = qHTS of pediatric cancer cell lines to identify multiple opportunities for drug repurposing: Primary screen for DAOY cells (AID 1347090); note: nearly all actives have a fitted effect of over 55% in size; note: potency is the fitted concentration of half-maximal effect
Summary of the method: as §1

[9] = qHTS of pediatric cancer cell lines to identify multiple opportunities for drug repurposing: Primary screen for SK-N-MC cells (AID 1347093); note: potency is the fitted concentration of half-maximal effect
Summary of the method: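 Metabolically active cells were quantified by ATP-dependent luminescence (CellTiter-Glo, 15 min at room temperature) following 48 h treatment. Cells had been plated at 500-1,000 per well and settled for 5 h beforehand.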

[10] = Natriuretic polypeptide receptor (hNpr1) antagonism - Pilot counterscreen GloSensor control cell line (AID 1347045; calls by dose curve; note: potency is the fitted concentration of half-maximal effect)
Summary of the method: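 This counterscreen uses HEK293 cells expressing the GIP/pGS-40F cGMP biosensor. Compound-treated cells are challenged with 50 uM sodium nitroprusside, and the luciferase signal is compared before and after stimulation.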

[11] = target: Atrial natriuretic peptide receptor 1 (Homo sapiens) (UniProt P16066); assay: Natriuretic polypeptide receptor (hNpr1) antagonism - Pilot screen (AID 1347049; calls by dose curve;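 note: agonist-evoked cGMP luminescence read 20 min after hNppA addition; potency is the fitted concentration of half-maximal effect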)
Summary of the method: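 HEK293 cells expressing hNpr1 and GloSensor cGMP luciferase, 1500/well, loaded with 2% GloSensor reagent 2 h, compound 30 min at room temperature; luminescence read before and 20 min after 0.1 nM hNppA stimulation.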

[12] = target: Atrial natriuretic peptide receptor 2 (Homo sapiens) (UniProt P20594); assay: Natriuretic polypeptide receptor (hNpr2) antagonism - Pilot subtype selectivity assay (AID 1347050; calls by dose curve; note: potency is the fitted concentration of half-maximal effect)
Summary of the method: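 HEK293 cells expressing hNpr2 and a GloSensor cGMP luciferase sensor, 1500/well, preloaded 2 h with 2% GloSensor reagent, compound 30 min, then 1 nM hNppC for 20 min. Antagonism from luminescence after versus baseline pre-read; LOPAC in 1:5 titrations.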

[13] = target: T1, Tyrosine-protein phosphatase non-receptor type substrate 1 (Homo sapiens) + Leukocyte surface antigen CD47 (Homo sapiens) (UniProt P78324+Q08722); assay: CD47-SIRPalpha protein protein interaction - LANCE assay qHTS validation (AID 1347057; active = well fitted curve in the direction sought with a large enough effect in the signal ratio, with a control signal flat, not every such curve was filed as active; the % refers to the signal ratio; note: series mostly up to about 38 µM)
Summary of the method: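 First, His-tagged CD47 and Eu-labelled anti-His antibody met the compound for 30 min; next, site-specifically biotinylated SIRPalpha was added for 30 min; finally streptavidin-APC was added before reading the TR-FRET ratio.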

[14] = target: T1, Tyrosine-protein phosphatase non-receptor type substrate 1 (Homo sapiens) + Leukocyte surface antigen CD47 (Homo sapiens); assay: CD47-SIRPalpha protein protein interaction - HTRF assay qHTS validation (AID 1347058; active = well fitted curve in the direction sought with a large enough effect in the signal ratio, not every such curve was filed as active; the % refers to the signal ratio;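 note: recombinant soluble extracellular CD47 with His tag and biotinylated SIRPalpha domains; series mostly up to about 38 µM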)
Summary of the method: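 TR-FRET read (Ch1/Ch2 ratio) of soluble extracellular CD47 and Avi-biotinylated SIRPalpha domains in PBS pH 7.4 with 0.05% IGEPAL; 7-point compound titration. Sequential 30 min room-temperature steps; non-biotinylated SIRPalpha as control inhibitor.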

[15] = target: T1, Tyrosine-protein phosphatase non-receptor type substrate 1 (Homo sapiens) + Leukocyte surface antigen CD47 (Homo sapiens); assay: CD47-SIRPalpha protein protein interaction - Alpha assay qHTS validation (AID 1347059);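 note: bead proximity luminescence from CD47 binding SIRPalpha after compound preincubation with SIRPalpha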
Summary of the method: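 Biotinylated Avi-tagged SIRPalpha (25 nM) preincubated 30 min with compound, then His-tagged CD47 (12.5 nM) added 30 min; AlphaScreen with Ni-NTA acceptor and streptavidin donor beads. PBS pH 7.4, 0.05% IGEPAL, room temperature; 7-point titrations.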

[16] = target: Parathyroid hormone/parathyroid hormone-related peptide receptor (Homo sapiens) (UniProt Q03431); assay: qHTS for PTHR1 Agonists: Optimization Screen against the NCGC LOPAC library (AID 1347079);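 note: GloSensor cAMP luminescence in HEK-293 GP2 cells expressing human PTHR1 with IBMX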
Summary of the method: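 Compounds were tested across a qHTS titration. PTHR1-expressing GP2 cells report cAMP rises via GloSensor luminescence after 1 hr compound exposure at 37C with IBMX present.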

Measured: Potency

T1 sequence (P78324 whole entry, looked up): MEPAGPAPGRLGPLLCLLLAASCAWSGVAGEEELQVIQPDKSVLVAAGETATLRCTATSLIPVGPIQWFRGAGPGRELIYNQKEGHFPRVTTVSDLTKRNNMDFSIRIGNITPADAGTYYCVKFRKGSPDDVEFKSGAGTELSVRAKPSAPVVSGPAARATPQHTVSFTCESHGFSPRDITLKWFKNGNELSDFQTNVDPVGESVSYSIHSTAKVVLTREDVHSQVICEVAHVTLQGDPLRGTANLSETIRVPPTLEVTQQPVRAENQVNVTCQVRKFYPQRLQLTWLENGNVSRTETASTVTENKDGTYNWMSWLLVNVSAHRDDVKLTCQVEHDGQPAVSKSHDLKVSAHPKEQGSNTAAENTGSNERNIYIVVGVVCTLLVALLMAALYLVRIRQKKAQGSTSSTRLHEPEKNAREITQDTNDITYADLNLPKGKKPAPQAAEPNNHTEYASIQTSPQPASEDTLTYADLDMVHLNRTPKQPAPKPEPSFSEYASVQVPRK
T1 sequence (Q08722 whole entry, looked up): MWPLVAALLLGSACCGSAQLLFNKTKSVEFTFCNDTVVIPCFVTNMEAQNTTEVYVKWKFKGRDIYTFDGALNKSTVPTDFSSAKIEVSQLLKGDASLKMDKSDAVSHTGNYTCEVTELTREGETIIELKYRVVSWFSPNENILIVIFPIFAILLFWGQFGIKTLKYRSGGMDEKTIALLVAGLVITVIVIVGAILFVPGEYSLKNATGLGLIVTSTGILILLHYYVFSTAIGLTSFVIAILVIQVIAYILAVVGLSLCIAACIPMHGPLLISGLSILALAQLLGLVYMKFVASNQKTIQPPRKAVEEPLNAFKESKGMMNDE
Chain of Atrial natriuretic peptide receptor 2 (Homo sapiens) (P20594 whole entry, looked up): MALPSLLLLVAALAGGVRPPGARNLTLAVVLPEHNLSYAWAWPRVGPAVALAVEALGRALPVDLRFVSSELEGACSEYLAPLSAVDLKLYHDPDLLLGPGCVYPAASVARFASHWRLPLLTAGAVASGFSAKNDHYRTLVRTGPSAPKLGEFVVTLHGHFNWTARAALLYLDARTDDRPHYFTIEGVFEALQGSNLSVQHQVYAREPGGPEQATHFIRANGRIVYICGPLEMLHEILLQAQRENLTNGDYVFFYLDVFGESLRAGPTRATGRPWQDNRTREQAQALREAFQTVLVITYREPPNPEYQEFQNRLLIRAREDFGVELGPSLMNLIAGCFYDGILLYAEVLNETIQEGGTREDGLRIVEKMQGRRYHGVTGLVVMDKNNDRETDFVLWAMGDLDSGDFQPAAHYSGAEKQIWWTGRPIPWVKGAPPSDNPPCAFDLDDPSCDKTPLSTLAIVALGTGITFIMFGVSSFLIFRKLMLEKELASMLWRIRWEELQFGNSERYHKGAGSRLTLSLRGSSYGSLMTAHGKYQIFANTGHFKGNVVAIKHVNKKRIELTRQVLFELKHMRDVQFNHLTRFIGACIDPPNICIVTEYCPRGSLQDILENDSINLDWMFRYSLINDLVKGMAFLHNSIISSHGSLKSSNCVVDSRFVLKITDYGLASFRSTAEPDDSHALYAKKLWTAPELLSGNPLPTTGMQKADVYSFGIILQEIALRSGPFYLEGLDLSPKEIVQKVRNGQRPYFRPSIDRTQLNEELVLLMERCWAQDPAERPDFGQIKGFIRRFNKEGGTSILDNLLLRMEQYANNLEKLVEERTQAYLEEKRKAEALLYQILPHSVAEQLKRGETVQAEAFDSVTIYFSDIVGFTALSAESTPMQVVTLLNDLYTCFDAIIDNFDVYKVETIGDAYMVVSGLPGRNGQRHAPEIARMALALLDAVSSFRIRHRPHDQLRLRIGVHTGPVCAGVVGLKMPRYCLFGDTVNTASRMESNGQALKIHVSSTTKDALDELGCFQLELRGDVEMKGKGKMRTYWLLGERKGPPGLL
Chain of Parathyroid hormone/parathyroid hormone-related peptide receptor (Homo sapiens) (Q03431 whole entry, looked up): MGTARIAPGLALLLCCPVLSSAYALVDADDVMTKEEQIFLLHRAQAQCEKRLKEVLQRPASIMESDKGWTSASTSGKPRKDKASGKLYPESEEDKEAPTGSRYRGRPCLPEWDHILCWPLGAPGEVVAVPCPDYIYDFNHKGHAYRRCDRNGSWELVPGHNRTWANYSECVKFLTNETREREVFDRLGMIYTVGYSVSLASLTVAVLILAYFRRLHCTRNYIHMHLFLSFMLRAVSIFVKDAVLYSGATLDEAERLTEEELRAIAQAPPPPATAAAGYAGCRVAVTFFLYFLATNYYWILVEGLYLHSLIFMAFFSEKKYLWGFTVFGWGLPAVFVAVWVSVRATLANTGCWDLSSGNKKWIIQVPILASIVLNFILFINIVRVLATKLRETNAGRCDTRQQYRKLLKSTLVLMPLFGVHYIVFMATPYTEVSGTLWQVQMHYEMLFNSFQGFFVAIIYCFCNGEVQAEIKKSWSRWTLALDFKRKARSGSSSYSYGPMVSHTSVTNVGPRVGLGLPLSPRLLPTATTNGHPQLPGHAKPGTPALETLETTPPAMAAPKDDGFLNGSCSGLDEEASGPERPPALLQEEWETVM
Chain of Atrial natriuretic peptide receptor 1 (Homo sapiens) (P16066 whole entry, looked up): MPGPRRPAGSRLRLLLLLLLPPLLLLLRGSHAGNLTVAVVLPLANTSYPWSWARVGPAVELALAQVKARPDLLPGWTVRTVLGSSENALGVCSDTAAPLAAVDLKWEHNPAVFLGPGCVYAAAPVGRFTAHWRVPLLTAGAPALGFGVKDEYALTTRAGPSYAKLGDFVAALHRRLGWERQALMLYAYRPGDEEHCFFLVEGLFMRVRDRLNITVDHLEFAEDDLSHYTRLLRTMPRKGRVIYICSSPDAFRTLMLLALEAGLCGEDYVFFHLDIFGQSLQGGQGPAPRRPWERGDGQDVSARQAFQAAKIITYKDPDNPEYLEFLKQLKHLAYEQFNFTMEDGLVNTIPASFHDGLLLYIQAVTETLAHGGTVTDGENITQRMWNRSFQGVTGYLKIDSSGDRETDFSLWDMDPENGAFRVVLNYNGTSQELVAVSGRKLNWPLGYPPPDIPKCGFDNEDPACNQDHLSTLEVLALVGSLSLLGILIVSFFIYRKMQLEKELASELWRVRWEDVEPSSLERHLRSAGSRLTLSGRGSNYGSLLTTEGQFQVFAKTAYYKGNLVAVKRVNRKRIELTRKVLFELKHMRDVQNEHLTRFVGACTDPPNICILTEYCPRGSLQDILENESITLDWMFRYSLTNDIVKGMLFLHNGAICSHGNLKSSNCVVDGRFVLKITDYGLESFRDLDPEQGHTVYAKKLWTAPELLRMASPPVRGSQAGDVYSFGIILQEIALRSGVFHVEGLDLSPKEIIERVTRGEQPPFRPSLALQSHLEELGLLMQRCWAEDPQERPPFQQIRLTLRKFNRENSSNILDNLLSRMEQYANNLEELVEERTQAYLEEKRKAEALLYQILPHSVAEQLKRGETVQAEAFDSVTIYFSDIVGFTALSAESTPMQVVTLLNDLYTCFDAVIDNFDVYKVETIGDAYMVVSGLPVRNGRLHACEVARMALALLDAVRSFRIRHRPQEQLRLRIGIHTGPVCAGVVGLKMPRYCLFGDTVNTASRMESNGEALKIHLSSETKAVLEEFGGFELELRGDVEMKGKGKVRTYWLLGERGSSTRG

CN(Cc1cc(Br)cc(Br)c1N)C1CCCCC1
inactive: [1] | [2] | [3] | [4] | [5] | [6]

O=c1cc(O)c(Cl)c[nH]1
inactive: [1] | [2] | [3] | [4] | [6] | [7]

O=C(O)c1cccnc1
inactive: [1] | [2] | [3] | [8] | [4] | [5] | [6] | [7]

CC[C@H](C)C(=O)O[C@H]1C[C@@H](C)C=C2C=C[C@H](C)[C@H](CC[C@@H]3C[C@@H](O)CC(=O)O3)[C@H]21
active: [1] 18.7 µM | [4] 9.44 µM and 13.2 µM
inactive: [2] | [3] | [9]

CC(C)(C)C(=O)OCOP(=O)(COCCn1cnc2c(N)ncnc21)OCOC(=O)C(C)(C)C
active: [3] 2.64 µM and 10.4 µM | [5] 2.11 µM and 743 nM | [9] 188 nM and 1 nM | [6] 3.47 µM and 10.9 µM | [7] 2.99 µM and 662 nM
inactive: [1] | [2]

CC1(C)[C@H](C(=O)O)N2C(=O)C[C@H]2S1(=O)=O
inactive: [1] | [2] | [3] | [8] | [4] | [5] | [6]

COC(=O)Nc1nc2ccc(Sc3ccccc3)cc2[nH]1
active: [1] 495 nM and 1.18 µM | [3] 1.33 µM and 2.62 µM | [4] 0.833 µM | [5] 1.06 µM and 935 nM | [9] 841 nM and 590 nM | [6] 1.74 µM and 3.06 µM | [7] 0.469 µM
inactive: [2]

CCOc1cc(N)c(Cl)cc1C(=O)NCC1CN(Cc2ccc(F)cc2)CCO1 (stereo unspecified)
inactive: [1] | [2] | [3] | [8] | [4] | [5] | [6]

CCOC(=O)c1ccc(OC(=O)CCCCCN=C(N)N)cc1
inactive: [1] | [2] | [3] | [4] | [5] | [9] | [6] | [7]

CCn1cc(C(=O)O)c(=O)c2cc(F)c(N3CCN(C)CC3)cc21
inactive: [1] | [2] | [4] | [5] | [9] | [6]

COc1cc(NCc2ccc3nc(N)nc(N)c3c2C)cc(OC)c1OC
active: [3] 2.94 µM and 33.3 nM | [8] 3.72 µM and 133 nM | [4] 2.64 µM and 29.9 nM | [5] 3.72 µM and 168 nM | [9] 332 nM and 11.9 nM | [6] 1.53 µM and 69.2 nM

CCN(C)C(=O)Oc1cccc([C@H](C)N(C)C)c1
inactive: [2] | [3] | [4] | [5] | [9] | [6] | [7]

Cc1onc(-c2ccccc2Cl)c1C(=O)N[C@@H]1C(=O)N2[C@@H]1SC(C)(C)[C@@H]2C(=O)O
inactive: [2] | [3] | [8] | [4] | [5] | [9] | [6] | [7]

O[C@@H](CNC[C@H](O)[C@H]1CCc2cc(F)ccc2O1)[C@@H]1CCc2cc(F)ccc2O1
inactive: [3] | [8]
active: [4] 20.9 µM | [6] 27.6 µM | [7] 21.1 µM

O=C(O)c1ccc(-n2nc(-c3ccccc3O)nc2-c2ccccc2O)cc1
active: [4] 20.9 µM | [6] 24.6 µM | [7] 8.33 µM
inactive: [2]

Cn1nnc2c(C(N)=O)ncn2c1=O
inactive: [2] | [3] | [4] | [5] | [9] | [6]

Cc1ccc(S(=O)(=O)N[C@@H](Cc2ccccc2)C(=O)CCl)cc1
active: [10] 3.29 µM | [11] 12 µM | [12] 5.85 µM | [4] 9.35 µM | [5] 14.8 µM | [9] 7.43 µM | [6] 24.3 µM | [7] 16.6 µM
inactive: [2] | [13] | [14] | [15] | [16]

CO[C@@H]1[C@@H](OC(N)=O)[C@@H](O)[C@H](Oc2ccc3c(O)c(NC(=O)c4ccc(O)c(CC=C(C)C)c4)c(=O)oc3c2C)OC1(C)C
inactive: [2] | [3] | [8] | [4] | [5] | [9] | [6]

CCOC(=O)c1ccc(C#Cc2ccc3c(c2)C(C)(C)CCS3)nc1
inactive: [2] | [8] | [4] | [6] | [7]
active: [5] 23.5 µM | [9] 18.7 µM
